Laboratory results from PubChem BioAssay (NCATS).
The list shows a part of the results. Inconclusive results are not listed. Values without a mark were called inactive. Activity calls are given as the source filed them. The call rests on the fitted dose curve; in most records, active means well fitted curve in the direction sought with a large enough effect; inconclusive means small, poorly fitted or top-dose-only effect, or another doubt; inactive means no such curve, though single readings can be large; an effect the other way counts as inactive or inconclusive.
Potency means the concentration at half of the fitted maximal effect.

Target: DNA polymerase iota (Homo sapiens) (UniProt Q9UNA4)
Sequence (Q9UNA4 whole entry, looked up): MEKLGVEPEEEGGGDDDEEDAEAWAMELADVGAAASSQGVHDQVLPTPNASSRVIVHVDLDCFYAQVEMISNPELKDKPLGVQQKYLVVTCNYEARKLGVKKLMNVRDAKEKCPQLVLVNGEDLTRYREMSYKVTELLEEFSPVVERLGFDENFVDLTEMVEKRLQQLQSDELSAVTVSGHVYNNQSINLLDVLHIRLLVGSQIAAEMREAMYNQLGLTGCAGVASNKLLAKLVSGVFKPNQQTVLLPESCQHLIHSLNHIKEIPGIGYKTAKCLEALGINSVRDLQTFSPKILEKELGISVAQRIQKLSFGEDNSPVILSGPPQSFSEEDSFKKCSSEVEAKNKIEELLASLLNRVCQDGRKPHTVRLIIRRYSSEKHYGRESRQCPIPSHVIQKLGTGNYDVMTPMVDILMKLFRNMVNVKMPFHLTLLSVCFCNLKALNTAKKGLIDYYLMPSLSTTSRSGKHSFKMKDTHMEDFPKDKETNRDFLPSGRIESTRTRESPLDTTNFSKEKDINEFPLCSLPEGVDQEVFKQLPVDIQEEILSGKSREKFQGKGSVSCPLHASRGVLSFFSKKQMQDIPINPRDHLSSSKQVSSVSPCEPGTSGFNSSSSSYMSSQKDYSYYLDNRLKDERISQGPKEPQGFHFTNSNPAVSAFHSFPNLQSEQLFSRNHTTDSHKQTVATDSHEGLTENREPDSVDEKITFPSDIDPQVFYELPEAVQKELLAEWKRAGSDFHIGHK
Experiment: qHTS for Inhibitors of Polymerase Iota: Confirmatory Assay for Cherry-picked Compounds (AID 720496)
Settings: Pol iota primer extension, TAMRA/BHQ fluorescence
How it was run: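 10 nM Pol iota + cpd, 15 min RT; start w/ 50 nM (final) TAMRA reporter/BHQ-2 template primer substrate; ex 525/em 598 nm read at 0 and 10 min kinetic.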
In the case of `Cc1ccc(C(=O)O)cc1-c1ccc(/C=C2\SC(=O)N(CC(=O)Nc3ccc4c(c3)OCO4)C2=O)o1`, the Potency is reported as 7.52 µM (active). In the case of `COc1ccc(Cl)cc1NC(=O)CCS(=O)(=O)c1ccc(Br)cc1`, the Potency is reported as 18.9 µM (active). In the case of `Cc1cc(/C=C2\SC(=O)N(C)C2=O)c(C)n1-c1cccc(C(=O)O)c1`, the Potency is reported as 47.4 µM (active). In the case of `O=C(CSc1nc2ccccc2c(=O)[nH]1)Nc1nc(-c2ccc(Br)cc2)cs1`, the Potency is reported as 21.2 µM (active). In the case of `ON=C1/C(=N\O)CC2(C/C1=N/O)OCCO2`, the Potency is reported as 59.7 µM (active).

Target: Bifunctional 3'-5' exonuclease/ATP-dependent helicase WRN (Homo sapiens) (UniProt Q14191)
Sequence (Q14191 whole entry, looked up): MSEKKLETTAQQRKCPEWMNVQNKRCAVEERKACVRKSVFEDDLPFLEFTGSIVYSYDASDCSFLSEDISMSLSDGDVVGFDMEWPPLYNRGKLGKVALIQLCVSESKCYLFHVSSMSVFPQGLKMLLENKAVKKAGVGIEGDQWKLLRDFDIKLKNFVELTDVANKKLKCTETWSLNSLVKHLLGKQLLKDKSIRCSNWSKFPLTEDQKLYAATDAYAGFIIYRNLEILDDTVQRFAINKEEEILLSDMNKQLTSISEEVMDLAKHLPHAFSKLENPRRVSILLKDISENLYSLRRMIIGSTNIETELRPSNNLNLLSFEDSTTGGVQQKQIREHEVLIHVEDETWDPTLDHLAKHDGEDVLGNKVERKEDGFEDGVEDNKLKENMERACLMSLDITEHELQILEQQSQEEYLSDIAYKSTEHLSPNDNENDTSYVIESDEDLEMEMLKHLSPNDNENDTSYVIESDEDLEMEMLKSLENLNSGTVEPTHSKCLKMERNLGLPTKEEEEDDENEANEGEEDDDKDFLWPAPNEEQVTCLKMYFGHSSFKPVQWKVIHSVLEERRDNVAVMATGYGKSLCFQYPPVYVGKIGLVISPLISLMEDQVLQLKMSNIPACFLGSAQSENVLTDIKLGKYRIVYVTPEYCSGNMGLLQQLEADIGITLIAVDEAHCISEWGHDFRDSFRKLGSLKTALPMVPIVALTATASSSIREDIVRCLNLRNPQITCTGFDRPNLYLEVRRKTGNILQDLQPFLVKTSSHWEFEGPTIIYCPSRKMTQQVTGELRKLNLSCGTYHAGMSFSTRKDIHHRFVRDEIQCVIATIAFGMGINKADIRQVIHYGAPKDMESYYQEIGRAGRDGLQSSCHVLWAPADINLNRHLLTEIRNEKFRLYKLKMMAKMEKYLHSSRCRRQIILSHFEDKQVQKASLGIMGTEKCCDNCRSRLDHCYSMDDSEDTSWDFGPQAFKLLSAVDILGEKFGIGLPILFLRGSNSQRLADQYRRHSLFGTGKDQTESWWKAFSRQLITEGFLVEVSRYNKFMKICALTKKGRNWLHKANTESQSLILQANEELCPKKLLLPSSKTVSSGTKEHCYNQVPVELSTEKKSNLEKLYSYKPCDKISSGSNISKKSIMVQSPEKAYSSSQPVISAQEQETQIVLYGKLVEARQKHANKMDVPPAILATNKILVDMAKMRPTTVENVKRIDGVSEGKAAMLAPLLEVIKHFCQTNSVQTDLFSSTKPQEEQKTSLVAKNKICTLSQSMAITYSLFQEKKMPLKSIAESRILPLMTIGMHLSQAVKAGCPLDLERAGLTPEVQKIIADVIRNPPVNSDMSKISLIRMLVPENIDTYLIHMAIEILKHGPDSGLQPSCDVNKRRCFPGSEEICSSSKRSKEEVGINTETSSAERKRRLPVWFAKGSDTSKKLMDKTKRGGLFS
Experiment: qHTS for Inhibitors of WRN Helicase: Confirmatory Assay for Cherry-picked Compounds. (AID 720497); further: nearly all actives have a fitted effect of over 65% in size
Settings: WRN helicase DNA unwinding, fluorescence kinetic; series mostly up to 57.1 µM; activity, negative = inhibition: at the top concentration
How it was run: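 WRN (20 nM) was preincubated 15 min at RT with compound, then started with 100 nM forked duplex oligonucleotide and 2 mM ATP. Unwinding was read kinetically by red fluorescence (ex 525/em 598 nm), normalized to enzyme-free and uninhibited controls.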
For `N#C/C(=C\C1=C(N2CCOCC2)C(=C\c2ccccc2)/CC1)C(=O)Nc1ccccc1F`, the Potency was 38.3 µM (active). For `CN1CCN(S(=O)(=O)c2cccc(C(=O)Nc3sccc3C#N)c2)CC1`, the Potency was 24.1 µM (active). With `Cc1c(CC(=O)N2CCN(C(=O)C3COc4ccccc4O3)CC2)c(=O)oc2c(O)c(O)ccc12` (stereo not drawn) the Potency was 2.41 µM (active). For `Cc1ccc(-c2nc(SCc3ccc(Br)cc3)n3[nH]c(=O)cc3n2)cc1`, the Potency was 13.6 µM (active). In the case of `CN(C)c1nc(Nc2ccc(Cl)c(Cl)c2)nc(N(C)C)n1`, the “activity, negative = inhibition” value is reported as -7.11%. In the case of `CCc1ccc2nc3sc(C(=O)Nc4nnc(CC)s4)c(N)c3cc2c1`, the Potency is reported as 13.6 µM (active). With `COC(=O)/C=C\C(=O)Nc1cccc([N+](=O)[O-])c1` the “activity, negative = inhibition” value was -7.24%. With `COc1ccc(Cl)cc1NC(=O)CCS(=O)(=O)c1ccc(Br)cc1` the Potency was 21.5 µM (active). In the case of `COc1cccc2c1C(=O)c1c(O)c3c(c(O)c1C2=O)CC(O)(C(C)=NNC(=O)c1ccc(Cl)c(Cl)c1)CC3OC1CC(N)C(O)C(C)O1` (stereo not drawn), the Potency is reported as 1.92 µM (active). With `CCN(CC)CCOc1ccc2c(c1)C(=NNC(=O)c1ccccn1)c1cc(OCCN(CC)CC)ccc1-2` the Potency was 13.6 µM (active).

Target: Flap endonuclease 1 (Homo sapiens) (UniProt P39748)
Sequence (P39748 whole entry, looked up): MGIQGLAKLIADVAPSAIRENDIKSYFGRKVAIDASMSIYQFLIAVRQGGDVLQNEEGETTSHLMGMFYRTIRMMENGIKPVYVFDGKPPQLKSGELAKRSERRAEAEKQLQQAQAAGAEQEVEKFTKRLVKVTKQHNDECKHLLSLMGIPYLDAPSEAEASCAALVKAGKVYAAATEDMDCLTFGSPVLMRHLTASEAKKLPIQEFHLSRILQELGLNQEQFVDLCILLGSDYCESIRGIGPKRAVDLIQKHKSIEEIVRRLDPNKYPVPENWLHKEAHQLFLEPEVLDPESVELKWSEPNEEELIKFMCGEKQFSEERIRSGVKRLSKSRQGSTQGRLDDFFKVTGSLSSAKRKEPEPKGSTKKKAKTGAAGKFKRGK
Experiment: qHTS Assay for the Inhibitors of FEN1: Confirmatory Assay for Cherry-picked Compounds (AID 720498); further: nearly all actives have a fitted effect of over 60% in size
Settings: FEN1 flap cleavage, TAMRA/BHQ2 fluorogenic DNA substrate
How it was run: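 Human FEN1 (10 nM reagent) was preincubated with compounds for 15 min at room temperature, then 50 nM final double-flap DNA substrate (5'-TAMRA flap, BHQ-2 quencher strand) was added. Fluorescence (ex 525/em 598 nm) was read at 0 and 15 min.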
In the case of `O=C(CCNC(=O)c1ccccc1)NN=Cc1ccc(Br)o1`, the Potency is reported as 84.9 µM (active). In the case of `CN(C)CCNC(=O)c1ccc(Cl)c2cc3ccccc3nc12`, the Potency is reported as 13.5 µM (active). For `CCOc1cccc2c1N[C@@H](c1ccc(C(=O)O)cc1)[C@H]1CC=C[C@@H]21`, the Potency was 47.8 µM (active). With `CCN1CCN(CCNC(=O)c2ccc3c(c2)NC(=O)/C(=C\c2ccc(OC)c(OC)c2)S3)CC1` the Potency was 33.8 µM (active). In the case of `COc1ccc2[nH]c3c(C)c4cc[n+](C)cc4c(C)c3c2c1`, the Potency is reported as 1.35 µM (active). With `O=C(COC(=O)c1ccc([N+](=O)[O-])o1)NC12CC3CC(CC(C3)C1)C2` the Potency was 8.49 µM (active). In the case of `O=[N+]([O-])c1ccc(C=Nc2ccc(Cl)cc2Cl)s1`, the Potency is reported as 6.75 µM (active). In the case of `CN1CCN(CCCNC(=O)c2ccc(/C=C3\Oc4ccccc4N(Cc4ccc(Cl)cc4)C3=O)cc2)CC1`, the Potency is reported as 23.9 µM (active). For `C=CC1=C(C(=O)O)N2C(=O)[C@@H](NC(=O)/C(=N/OCC(=O)O)c3csc(N)n3)[C@H]2SC1`, the Potency was 33.8 µM (active). In the case of `CC(=O)Nc1ccc(Nc2c3ccccc3nc3ccccc23)cc1`, the Potency is reported as 30.1 µM (active). For `O=C(O)C(c1ccccc1)N1C(=O)/C(=C\c2ccc(-c3cccc(Cl)c3)o2)SC1=S` (stereo not drawn), the Potency was 75.7 µM (active). For `COc1nc(N=C(N)N)nc2c(C)cccc12`, the Potency was 33.8 µM (active). In the case of `CCc1ccc2nc3sc(C(=O)Nc4nnc(CC)s4)c(N)c3cc2c1`, the Potency is reported as 60.1 µM (active). In the case of `CC(=O)OC1CCC2(C)C(=CCC3C4CC(=O)N(O)C(=O)C4(C)CCC32)C1` (stereo not drawn), the Potency is reported as 23.9 µM (active). With `Cc1ccc(C(=O)O)cc1-c1ccc(/C=C2\SC(=O)N(CC(=O)Nc3ccc4c(c3)OCO4)C2=O)o1` the Potency was 19 µM (active). In the case of `CCN1CCN(CCCNC(=O)c2ccc3c(c2)sc2nc(-c4ccc(OC)cc4)cn23)CC1`, the Potency is reported as 33.8 µM (active). With `O=C(CSc1nc2ccccc2c(=O)[nH]1)Nc1nc(-c2ccc(Br)cc2)cs1` the Potency was 60.1 µM (active). For `c1ccc2cc3c(NCCN4CCOCC4)ccnc3cc2c1`, the Potency was 37.9 µM (active). For `COc1cc(NC(=O)COC(=O)c2ccc([N+](=O)[O-])s2)cc(OC)c1OC`, the Potency was 6.01 µM (active). With `CCN(CC)c1ccc2cc(C(N)=O)/c(=N\NC(=O)c3ccncc3)oc2c1` the Potency was 33.8 µM (active).

Tested on: not listed separately
Experiment: qHTS for Inhibitors of WRN Helicase: Thiazole Orange DNA Binding Counterscreen (AID 720499);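 further: drop in dye fluorescence marks compound binding to DNA; nearly all actives have a fitted effect of over 60% in size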; on activity change, negative = inhibition: on the % scale 0 is the no-effect control and ±100 the full control effect
Settings: thiazole orange DNA binding displacement, fluorescence; series mostly up to 57.1 µM; activity change, negative = inhibition: at the top concentration
How it was run: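 Counterscreen to remove nonspecific DNA binders from WRN helicase hits. Compounds were incubated 15 min at room temperature with 50 nM DNA and 100 nM ThO, then fluorescence was recorded (480 nm excitation, 530 nm emission).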
With `N#C/C(=C\C1=C(N2CCOCC2)C(=C\c2ccccc2)/CC1)C(=O)Nc1ccccc1F` the “activity change, negative = inhibition” value was 20.7%. In the case of `CN1CCN(S(=O)(=O)c2cccc(C(=O)Nc3sccc3C#N)c2)CC1`, the “activity change, negative = inhibition” value is reported as 155%. In the case of `Cc1c(CC(=O)N2CCN(C(=O)C3COc4ccccc4O3)CC2)c(=O)oc2c(O)c(O)ccc12` (stereo not drawn), the “activity change, negative = inhibition” value is reported as -28.7%. In the case of `Cc1ccc(-c2nc(SCc3ccc(Br)cc3)n3[nH]c(=O)cc3n2)cc1`, the “activity change, negative = inhibition” value is reported as -11.6%. With `CN(C)c1nc(Nc2ccc(Cl)c(Cl)c2)nc(N(C)C)n1` the “activity change, negative = inhibition” value was 0.225%. In the case of `COc1ccc(Cl)cc1-c1cc(C(=O)Nc2cc(OC)c(OC)c(OC)c2)[nH]n1`, the “activity change, negative = inhibition” value is reported as 150%. In the case of `CCc1ccc2nc3sc(C(=O)Nc4nnc(CC)s4)c(N)c3cc2c1`, the “activity change, negative = inhibition” value is reported as 122%. In the case of `COC(=O)/C=C\C(=O)Nc1cccc([N+](=O)[O-])c1`, the “activity change, negative = inhibition” value is reported as 0.928%. For `COc1ccc(Cl)cc1NC(=O)CCS(=O)(=O)c1ccc(Br)cc1`, the “activity change, negative = inhibition” value was 5.15%. With `COc1cccc2c1C(=O)c1c(O)c3c(c(O)c1C2=O)CC(O)(C(C)=NNC(=O)c1ccc(Cl)c(Cl)c1)CC3OC1CC(N)C(O)C(C)O1` (stereo not drawn) the “activity change, negative = inhibition” value was 45.8%. With `CCN(CC)CCOc1ccc2c(c1)C(=NNC(=O)c1ccccn1)c1cc(OCCN(CC)CC)ccc1-2` the Potency was 2.15 µM (active). With `CCOc1ccccc1C(=O)NCc1ccco1` the “activity change, negative = inhibition” value was -12.7%. With `O=c1[nH]c2ccccc2n2c(-c3ccccc3)nnc12` the “activity change, negative = inhibition” value was -11.6%.
